Experimental data as given in ChEMBL document CHEMBL3988442, “University of Dundee, Small-Polar-MMV Screening Library” (2021).
For some of these results: Measured potencies and affinities stand elsewhere.

What was measured:
Design in all cases: scale not given: direction of the effect not stated beside the values
[1] = molecular target: Protein translocase subunit SecA (Escherichia coli (strain K12)) (UniProt P10408); experiment: Assay to Identify E. coli SecA ATPase Inhibitors; assay type: functional; details: 30 µM
[2] = molecular target: T1, Ubiquitin-activating enzyme e1, putative (Leishmania donovani (strain BPK282A1)) (UniProt E9BSI1); experiment: Leishmania donovani Ubiquitin Activating Enzyme (LdE1); assay type: functional; details: 30 µM
T1 sequence (whole entry): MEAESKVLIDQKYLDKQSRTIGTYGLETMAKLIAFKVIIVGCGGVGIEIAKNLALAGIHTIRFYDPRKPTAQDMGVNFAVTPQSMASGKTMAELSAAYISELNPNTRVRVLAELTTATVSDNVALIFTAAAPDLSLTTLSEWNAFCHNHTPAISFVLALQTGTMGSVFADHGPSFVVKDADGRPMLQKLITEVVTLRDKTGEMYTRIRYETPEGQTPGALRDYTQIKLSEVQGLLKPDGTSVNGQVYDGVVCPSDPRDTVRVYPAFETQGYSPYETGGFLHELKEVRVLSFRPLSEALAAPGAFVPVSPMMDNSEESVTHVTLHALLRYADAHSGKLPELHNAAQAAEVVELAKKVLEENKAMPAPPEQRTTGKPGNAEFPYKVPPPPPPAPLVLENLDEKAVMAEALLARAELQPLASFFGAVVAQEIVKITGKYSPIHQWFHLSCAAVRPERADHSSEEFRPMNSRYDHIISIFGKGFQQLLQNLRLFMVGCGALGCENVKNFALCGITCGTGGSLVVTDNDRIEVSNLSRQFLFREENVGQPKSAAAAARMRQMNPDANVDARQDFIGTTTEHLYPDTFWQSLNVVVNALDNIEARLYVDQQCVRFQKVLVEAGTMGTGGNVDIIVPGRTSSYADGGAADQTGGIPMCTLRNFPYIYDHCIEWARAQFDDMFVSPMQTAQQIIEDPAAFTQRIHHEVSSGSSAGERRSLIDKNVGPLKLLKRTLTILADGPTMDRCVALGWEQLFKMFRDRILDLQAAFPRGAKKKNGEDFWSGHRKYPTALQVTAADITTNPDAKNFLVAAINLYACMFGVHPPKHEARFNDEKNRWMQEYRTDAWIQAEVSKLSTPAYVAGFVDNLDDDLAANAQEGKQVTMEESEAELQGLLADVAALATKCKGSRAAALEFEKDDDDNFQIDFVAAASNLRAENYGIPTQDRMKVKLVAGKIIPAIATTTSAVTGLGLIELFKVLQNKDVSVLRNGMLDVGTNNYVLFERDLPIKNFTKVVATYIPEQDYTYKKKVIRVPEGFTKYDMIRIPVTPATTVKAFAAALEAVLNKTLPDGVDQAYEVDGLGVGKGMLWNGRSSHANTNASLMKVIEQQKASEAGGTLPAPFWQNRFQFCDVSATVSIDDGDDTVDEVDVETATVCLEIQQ

[3] = molecular target: AMP-activated protein kinase, AMPK (Homo sapiens) (UniProt P54646+O43741+P54619+Q9UGJ0+Q9Y478+Q13131+Q9UGI9); experiment: AMP-dependent Kinase enzyme assay. An in vitro enzyme assay that detects ADP turnover that is directly proportional to AMPK activity. This uses naive AMPK that is activated during the assay with MK-8722; assay type: functional; details: 30 µM
[4] = molecular target: Sialic acid-binding Ig-like lectin 9 (Homo sapiens) (UniProt Q9Y336); experiment: Hs-Siglec9 ALPHAscreen SOP 20170721; details: 10 µM
Trypanosoma cruzi = experiment: Trypanosoma cruzi phosphomannomutase and mannose-1-phosphate guanylyltransferase assay; assay type: functional; details: 10 µM
[5] = molecular target: T2, Arginase-2, mitochondrial (Homo sapiens) (UniProt P78540); experiment: in vitro enzyme assay to detect the production of urea directly proportional to the activity of Arginase II; assay type: functional; details: 33.3 µM; further: in the data most compounds retested in dose-response had high values
T2 sequence (whole entry): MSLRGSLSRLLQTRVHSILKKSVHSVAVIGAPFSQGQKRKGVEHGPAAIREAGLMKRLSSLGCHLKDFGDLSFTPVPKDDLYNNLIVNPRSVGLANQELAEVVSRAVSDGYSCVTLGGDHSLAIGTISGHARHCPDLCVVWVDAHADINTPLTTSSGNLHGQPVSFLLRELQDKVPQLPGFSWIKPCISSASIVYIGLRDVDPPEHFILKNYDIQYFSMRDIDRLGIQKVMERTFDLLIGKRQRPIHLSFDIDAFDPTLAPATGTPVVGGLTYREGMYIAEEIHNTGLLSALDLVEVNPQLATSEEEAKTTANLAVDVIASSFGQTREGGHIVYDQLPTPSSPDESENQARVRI

[6] = molecular target: T3, Proteasome subunit beta (Trypanosoma cruzi) (UniProt O96673); experiment: Trypanosoma cruzi proteasome chymotrypsin-like activity (TcProtChymo) assay.; further: in the data most compounds retested in dose-response had high values; assay type: functional; details: 9.37 µM
T3 sequence (whole entry): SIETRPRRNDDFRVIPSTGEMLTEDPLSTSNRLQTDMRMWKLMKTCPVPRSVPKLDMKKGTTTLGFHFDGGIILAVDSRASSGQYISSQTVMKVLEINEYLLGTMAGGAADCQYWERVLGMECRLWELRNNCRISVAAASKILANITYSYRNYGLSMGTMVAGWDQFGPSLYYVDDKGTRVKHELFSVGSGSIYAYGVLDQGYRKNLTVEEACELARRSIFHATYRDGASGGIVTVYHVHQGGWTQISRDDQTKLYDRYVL

Homo sapiens = species: Homo sapiens; experiment: To identify inhibition of the IFN signalling (Jak-Stat) pathway via expression of an eGFP reporter gene under the control of an IFN-stimulated response element (ISRE) containing MxA promoter.; assay type: functional; details: 30 µM
[7] = molecular target: T4, Tyrosyl-tRNA synthetase, putative (Trypanosoma cruzi (strain CL Brener)) (UniProt Q4DSP6); experiment: Trypanosoma cruzi tyrosyl tRNA synthetase (TcYRS) _High Tyrosine SOP; assay type: functional; details: 30 µM; further: in the data most compounds retested in dose-response had high values
T4 sequence (whole entry): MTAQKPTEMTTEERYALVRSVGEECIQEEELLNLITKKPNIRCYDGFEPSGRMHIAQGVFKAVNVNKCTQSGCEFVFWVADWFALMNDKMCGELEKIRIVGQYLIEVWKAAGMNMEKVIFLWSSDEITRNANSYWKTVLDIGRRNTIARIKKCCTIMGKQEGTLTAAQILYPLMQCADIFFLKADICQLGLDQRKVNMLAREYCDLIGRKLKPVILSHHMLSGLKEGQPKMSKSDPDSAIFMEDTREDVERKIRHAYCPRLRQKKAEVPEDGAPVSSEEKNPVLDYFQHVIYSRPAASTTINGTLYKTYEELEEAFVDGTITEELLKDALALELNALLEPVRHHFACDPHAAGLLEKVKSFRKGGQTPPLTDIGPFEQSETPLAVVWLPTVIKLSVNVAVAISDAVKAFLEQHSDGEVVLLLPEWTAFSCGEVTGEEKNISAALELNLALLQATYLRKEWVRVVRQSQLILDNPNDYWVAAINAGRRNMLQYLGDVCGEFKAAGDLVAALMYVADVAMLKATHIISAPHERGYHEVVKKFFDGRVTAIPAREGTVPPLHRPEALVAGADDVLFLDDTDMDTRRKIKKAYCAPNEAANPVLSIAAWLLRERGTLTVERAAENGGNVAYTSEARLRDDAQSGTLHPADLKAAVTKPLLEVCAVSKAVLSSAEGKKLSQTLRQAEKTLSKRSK

[8] = molecular target: T4, Tyrosyl-tRNA synthetase, putative (Trypanosoma cruzi (strain CL Brener)); experiment: Trypanosoma cruzi tyrosyl tRNA synthetase (TcYRS) SOP; assay type: functional; details: 30 µM
[9] = molecular target: Chromo domain-containing protein 1 (Saccharomyces cerevisiae (strain ATCC 204508 / S288c) (Baker's yeast)) (UniProt P32657); experiment: ScCHD-1 Enzyme Inhibition Assay; assay type: functional; details: 30 µM; further: in the data most compounds retested in dose-response had high values
Chromo domain-containing protein 1 (Saccharomyces cerevisiae (strain ATCC 204508 / S288c) (Baker's yeast)), sequence (P32657 whole entry, the tested form may be a part): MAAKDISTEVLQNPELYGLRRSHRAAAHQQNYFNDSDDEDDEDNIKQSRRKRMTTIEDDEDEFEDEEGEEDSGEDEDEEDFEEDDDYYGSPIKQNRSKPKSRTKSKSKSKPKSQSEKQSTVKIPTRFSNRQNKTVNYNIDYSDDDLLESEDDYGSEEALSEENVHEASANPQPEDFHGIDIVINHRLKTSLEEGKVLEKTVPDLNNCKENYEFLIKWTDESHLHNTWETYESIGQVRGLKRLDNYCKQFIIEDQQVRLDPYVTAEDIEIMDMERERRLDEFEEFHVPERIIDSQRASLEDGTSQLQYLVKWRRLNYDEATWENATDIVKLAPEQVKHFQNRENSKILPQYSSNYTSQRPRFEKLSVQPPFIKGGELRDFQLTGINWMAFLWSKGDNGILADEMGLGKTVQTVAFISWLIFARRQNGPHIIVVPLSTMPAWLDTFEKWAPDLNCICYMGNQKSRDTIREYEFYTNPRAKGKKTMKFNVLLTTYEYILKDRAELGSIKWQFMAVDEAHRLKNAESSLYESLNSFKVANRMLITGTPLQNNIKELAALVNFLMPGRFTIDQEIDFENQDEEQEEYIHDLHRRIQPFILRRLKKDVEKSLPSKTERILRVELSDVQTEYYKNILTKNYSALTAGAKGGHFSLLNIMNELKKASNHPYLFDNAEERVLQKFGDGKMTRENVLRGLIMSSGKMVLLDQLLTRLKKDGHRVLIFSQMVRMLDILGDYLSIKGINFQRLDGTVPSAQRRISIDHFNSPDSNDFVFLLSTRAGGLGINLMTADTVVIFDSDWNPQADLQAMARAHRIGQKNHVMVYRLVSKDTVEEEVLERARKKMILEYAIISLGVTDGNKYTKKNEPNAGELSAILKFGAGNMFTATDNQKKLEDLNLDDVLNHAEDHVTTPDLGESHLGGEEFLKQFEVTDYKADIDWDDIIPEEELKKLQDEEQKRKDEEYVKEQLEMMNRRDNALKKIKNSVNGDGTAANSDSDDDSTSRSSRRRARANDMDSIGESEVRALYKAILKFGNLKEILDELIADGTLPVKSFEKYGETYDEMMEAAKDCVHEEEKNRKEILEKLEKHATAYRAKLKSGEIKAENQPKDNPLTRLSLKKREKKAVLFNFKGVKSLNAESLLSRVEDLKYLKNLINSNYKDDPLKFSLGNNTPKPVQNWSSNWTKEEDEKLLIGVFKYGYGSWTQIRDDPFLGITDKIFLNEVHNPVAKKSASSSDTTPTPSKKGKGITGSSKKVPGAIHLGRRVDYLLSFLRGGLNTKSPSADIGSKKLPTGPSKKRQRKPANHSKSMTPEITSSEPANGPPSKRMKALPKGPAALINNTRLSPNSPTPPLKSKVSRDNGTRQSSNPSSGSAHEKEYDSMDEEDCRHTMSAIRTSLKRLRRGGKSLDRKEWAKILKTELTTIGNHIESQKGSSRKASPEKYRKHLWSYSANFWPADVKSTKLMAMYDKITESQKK

Protein translocase subunit SecA (Escherichia coli (strain K12)), sequence (P10408 whole entry): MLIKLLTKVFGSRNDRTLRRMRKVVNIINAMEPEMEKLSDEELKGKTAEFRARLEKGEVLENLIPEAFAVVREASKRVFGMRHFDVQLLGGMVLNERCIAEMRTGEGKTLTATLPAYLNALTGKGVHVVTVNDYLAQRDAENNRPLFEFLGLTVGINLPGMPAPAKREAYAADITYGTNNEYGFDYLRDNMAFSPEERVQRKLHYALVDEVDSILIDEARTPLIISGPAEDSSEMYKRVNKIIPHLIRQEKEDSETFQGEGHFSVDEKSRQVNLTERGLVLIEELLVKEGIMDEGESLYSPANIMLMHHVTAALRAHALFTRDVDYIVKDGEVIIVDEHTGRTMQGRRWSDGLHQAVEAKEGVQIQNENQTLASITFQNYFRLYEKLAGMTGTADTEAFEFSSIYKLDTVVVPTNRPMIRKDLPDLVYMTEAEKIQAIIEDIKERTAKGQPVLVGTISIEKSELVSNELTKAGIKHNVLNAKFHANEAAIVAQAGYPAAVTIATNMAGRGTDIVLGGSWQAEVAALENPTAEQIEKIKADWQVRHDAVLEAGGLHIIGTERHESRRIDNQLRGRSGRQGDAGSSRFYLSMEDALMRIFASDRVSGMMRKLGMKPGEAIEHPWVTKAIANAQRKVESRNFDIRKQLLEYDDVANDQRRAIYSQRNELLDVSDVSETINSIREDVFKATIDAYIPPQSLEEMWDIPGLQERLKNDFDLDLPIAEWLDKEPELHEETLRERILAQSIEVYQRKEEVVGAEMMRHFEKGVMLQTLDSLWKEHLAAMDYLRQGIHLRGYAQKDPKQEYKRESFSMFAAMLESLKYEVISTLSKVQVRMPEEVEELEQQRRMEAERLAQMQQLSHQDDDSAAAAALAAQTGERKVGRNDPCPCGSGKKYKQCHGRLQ
Sialic acid-binding Ig-like lectin 9 (Homo sapiens), sequence (Q9Y336 whole entry): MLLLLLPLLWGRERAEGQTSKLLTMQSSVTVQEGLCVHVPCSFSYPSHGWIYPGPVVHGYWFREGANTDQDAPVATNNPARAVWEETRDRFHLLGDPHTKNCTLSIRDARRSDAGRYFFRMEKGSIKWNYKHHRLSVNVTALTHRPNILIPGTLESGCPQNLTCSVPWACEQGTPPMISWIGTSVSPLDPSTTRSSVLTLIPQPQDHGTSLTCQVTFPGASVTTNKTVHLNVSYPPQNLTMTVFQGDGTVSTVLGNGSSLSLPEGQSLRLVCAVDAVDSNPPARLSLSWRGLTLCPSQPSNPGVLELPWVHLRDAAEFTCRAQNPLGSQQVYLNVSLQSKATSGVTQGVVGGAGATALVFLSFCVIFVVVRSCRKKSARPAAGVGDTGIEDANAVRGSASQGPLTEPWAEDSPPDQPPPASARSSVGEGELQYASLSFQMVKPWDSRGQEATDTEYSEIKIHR

Q: For CCOc1nnc(CNC2CCCN(c3ccc(C)nn3)C2)s1 (stereo not drawn), which Percent Effect [1] is on record?
A: -2.75%

Q: What about the Percent Effect [2] of the same molecule?
A: 13.5%

Q: And the Percent Effect [3]?
A: -13.2%

Q: And the Percent Effect [4]?
A: -9.51%

Q: What about the Percent Effect (Trypanosoma cruzi) of the same molecule?
A: 6.89%

Q: What about the Percent Effect [5] of the same molecule?
A: -8.02%

Q: And the Percent Effect [6]?
A: 15.1%

Q: And the Percent Effect (Homo sapiens)?
A: 18.7%

Q: And the Percent Effect [7]?
A: 5.42%

Q: And the Percent Effect [8]?
A: 23.5%

Q: What about the Percent Effect [9] of the same molecule?
A: -2.87%

Q: Which Percent Effect [1] does the source give for Cc1nn(C)c(N2CCOCC2)c1CNC(c1cccs1)C(C)C (stereo not drawn) here?
A: -2.38%

Q: What about the Percent Effect [2] of the same molecule?
A: 21.1%

Q: What about the Percent Effect [3] of the same molecule?
A: -9.37%

Q: What about the Percent Effect [4] of the same molecule?
A: -0.827%

Q: What about the Percent Effect (Trypanosoma cruzi) of the same molecule?
A: 1.59%

Q: What about the Percent Effect [5] of the same molecule?
A: 1.8%

Q: What about the Percent Effect [6] of the same molecule?
A: 12.6%

Q: And the Percent Effect (Homo sapiens)?
A: -16.1%

Q: What about the Percent Effect [7] of the same molecule?
A: 10.3%

Q: And the Percent Effect [8]?
A: 28.4%

Q: And the Percent Effect [9]?
A: -6.09%

Q: Which Percent Effect [1] does the source give for CC(=O)N1CCN(S(=O)(=O)c2ccc(C)c(F)c2)CC1 here?
A: -4.54%

Q: What about the Percent Effect [2] of the same molecule?
A: 10.5%

Q: What about the Percent Effect [3] of the same molecule?
A: 2.19%

Q: And the Percent Effect [4]?
A: -1.23%

Q: What about the Percent Effect (Trypanosoma cruzi) of the same molecule?
A: 5.75%

Q: And the Percent Effect [5]?
A: 9.47%

Q: And the Percent Effect [6]?
A: 13.1%

Q: What about the Percent Effect (Homo sapiens) of the same molecule?
A: 12.6%

Q: What about the Percent Effect [7] of the same molecule?
A: 2.13%

Q: And the Percent Effect [8]?
A: 15.6%

Q: And the Percent Effect [9]?
A: -3.17%

Q: For CC(=O)N1CCC(Oc2ccc(Cl)cn2)CC1, which Percent Effect [1] is on record?
A: -1.02%

Q: What about the Percent Effect [2] of the same molecule?
A: 5.48%

Q: And the Percent Effect [3]?
A: -4.62%

Q: And the Percent Effect [4]?
A: 4.94%

Q: What about the Percent Effect (Trypanosoma cruzi) of the same molecule?
A: 4.5%

Q: What about the Percent Effect [5] of the same molecule?
A: 8.64%

Q: And the Percent Effect [6]?
A: 3.19%

Q: And the Percent Effect (Homo sapiens)?
A: 18.8%

Q: And the Percent Effect [7]?
A: 3.23%

Q: What about the Percent Effect [8] of the same molecule?
A: 7.5%

Q: What about the Percent Effect [9] of the same molecule?
A: -4.92%

Q: Which Percent Effect [1] does the source give for COc1ccc(-n2ccc(C(=O)N3CCC(C(N)=O)C3)n2)cc1 (stereo not drawn) here?
A: -7.71%

Q: What about the Percent Effect [2] of the same molecule?
A: 8.11%

Q: And the Percent Effect [3]?
A: -1.34%

Q: And the Percent Effect [4]?
A: 6.17%

Q: And the Percent Effect (Trypanosoma cruzi)?
A: -4.55%

Q: What about the Percent Effect [5] of the same molecule?
A: 1.29%

Q: What about the Percent Effect [6] of the same molecule?
A: -1.44%

Q: And the Percent Effect (Homo sapiens)?
A: 16.4%

Q: And the Percent Effect [7]?
A: 2.97%

Q: And the Percent Effect [8]?
A: 3.66%

Q: What about the Percent Effect [9] of the same molecule?
A: -1.19%

Q: Which results are given for Cc1ccc(N2CCCc3sc(C(=O)NCc4cccnc4)nc32)nn1?
A: Percent Effect [1]: -3.86%; Percent Effect [2]: -8.22%; Percent Effect [3]: -0.787%; Percent Effect [4]: 3.77%; Percent Effect (Trypanosoma cruzi): 7.54%; Percent Effect [5]: -7.19%; Percent Effect [6]: 5.39%; Percent Effect (Homo sapiens): -8.08%; Percent Effect [7]: 1.04%; Percent Effect [8]: 6.17%; Percent Effect [9]: -2.84%

Q: Which results are given for O=C(c1cncc(Br)c1)N1CCC(O)(Cn2ccc3ccncc32)CC1?
A: Percent Effect [1]: 1.79%; Percent Effect [2]: 1.35%; Percent Effect [3]: 12.2%; Percent Effect [4]: -0.489%; Percent Effect (Trypanosoma cruzi): -7.91%; Percent Effect [5]: 1.62%; Percent Effect [6]: 9.52%; Percent Effect (Homo sapiens): 9.61%; Percent Effect [7]: 1.07%; Percent Effect [8]: 1.3%; Percent Effect [9]: -12.2%

Q: How did the Percent Effect [1] turn out when COc1ccc(CNC(C)c2ccc3[nH]c(=O)[nH]c3c2)cc1 (stereo not drawn) was run?
A: 0.617%

Q: And the Percent Effect [2]?
A: -5.41%

Q: What about the Percent Effect [3] of the same molecule?
A: -4.65%

Q: What about the Percent Effect [4] of the same molecule?
A: 13.3%

Q: And the Percent Effect (Trypanosoma cruzi)?
A: 1.23%

Q: What about the Percent Effect [5] of the same molecule?
A: -6.81%

Q: And the Percent Effect [6]?
A: 0.36%

Q: And the Percent Effect (Homo sapiens)?
A: 22.4%

Q: And the Percent Effect [7]?
A: 1.48%

Q: And the Percent Effect [8]?
A: 1.24%

Q: And the Percent Effect [9]?
A: -9.21%
